# Screening data from PubChem BioAssay.
# Most compounds without a hit are left out; they make up all but 3.6% or so of the library.
# BoNT-F LC inh – BoNT F light chain protease inhibition; Multiplex microsphere protease cleavage assay, flow cytometry; inhibition, % at 10 µM; 360,000 compounds, 0.22% hits; in the data active = inhibition above about 35%, passing the limit was not always enough; inconclusive = no clear call, values can overlap the other calls; note: plate controls were buffer without enzyme for full effect and enzyme alone for no effect
# Autofluor counter – flagged as autofluorescent in microsphere protease counterscreen | compound autofluorescence counterscreen, microsphere flow cytometry; hits give high values | 360,000 compounds, 3.1% hits | fluorescence intensity (test concentration not listed) | AID 624483; in the data active = fluorescence intensity above about 16000; inconclusive = no clear call, values can overlap the other calls
# MazF activator – MazEF (E. coli) toxin RNase activation; P0AE70; FAM/BHQ RNA-DNA oligo cleavage fluorescence, 5 h; activation, % at 20 µM; 350,000 compounds, 0.32% hits; in the data active = activation above about 50%
# Target sequence (P0AE70 whole entry, looked up): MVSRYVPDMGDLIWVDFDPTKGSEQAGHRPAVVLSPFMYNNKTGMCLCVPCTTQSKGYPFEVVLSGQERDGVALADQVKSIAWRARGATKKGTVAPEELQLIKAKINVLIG
# BoNT A protease – BoNT A light chain protease inhibition | 360,000 compounds, 0.17% hits | multiplex microsphere protease substrate cleavage, flow cytometry | inhibition, % at 10 µM; note: plate controls were buffer without enzyme for full effect and enzyme alone for no effect
# Anthrax LF prot – anthrax lethal factor protease inhibition. P15917. multiplex microsphere protease cleavage assay, LF. inhibition, % at 10 µM. 360,000 compounds, 0.12% hits; note: plate controls were buffer without enzyme for full effect and enzyme alone for no effect
# * hit, by the source's call; ? = inconclusive; . = no result given. Cut-off read from the data, not from the text of the source, unless noted: active = inhibition above about 30%; inconclusive = no clear call, values can overlap the other calls; inactive = below that.
SMILES,BoNT-F LC inh,Autofluor counter,MazF activator,BoNT A protease,Anthrax LF prot
COc1ccccc1NC(=O)C(C)OC(=O)CSCC(=O)Nc1cc(C)on1 (centres undefined),-3.8,5614,4.8,-3.1,-2.4
CCOc1ccc(S(=O)(=O)Nc2ccc(C(=O)NCC(C)(C)N3CCOCC3)cc2)cc1,-3.0,5847,-7.6,-0.9,-2.0
CC(C)Cn1nc(NC(=O)C(C)(C)C)c2cc3ccccc3nc21,-7.2,7060,-2.9,-0.6,4.1
COC(=O)c1ccsc1NC(=O)CSc1nnnn1-c1ccccc1SC,-4.0,24392*,8.2,-3.6,-0.6
O=C(CCNc1n[nH]c(=O)[nH]c1=O)N1CCOCC1,0.5,22002*,-5.7,?,-1.0
COC(=O)c1c(NC(=O)CN2CCN(Cc3ccc4c(c3)OCO4)CC2)sc(C)c1C,-9.3,?,22.0,-0.2,13.4
O=C(CCNC(=O)c1ccco1)Nc1cccc(C(F)(F)F)c1,-6.5,5368,-3.6,-1.1,-1.0
Cc1ccc(OCC(=O)Nc2c(C)ccc3nsnc23)cc1,-0.4,5617,2.6,0.2,1.0
Cn1c(SCC(=O)N2CCOCC2)nnc1-c1ccc(Cl)cc1Cl,-3.1,23071*,2.3,-0.3,-5.3
O=C(N(c1ccccc1)c1ccccc1)n1ccnc1,-8.1,21662*,2.7,-6.7,-4.1
COc1cc(/C=C/C(=O)OCC(=O)Nc2c(C)n(C)n(-c3ccccc3)c2=O)cc(OC)c1OC,-5.1,3094,6.8,-0.8,-5.3
CC(C)NC(=O)NC(=O)COC(=O)Cc1ccsc1,-5.2,3194,-7.4,-1.1,-1.5
CC(=O)C1C(c2ccc3ncccc3c2)NC(=O)NC1(O)C(F)(F)F (centres undefined),0.3,22750*,0.5,-2.0,-1.7
O=C(C[C@@H]1C/C=C\CC[C@H](Cc2ccc(F)cc2)C(=O)OC[C@@H]2CCCN2C1=O)N[C@H](CO)Cc1ccccc1,-2.3,3558,9.4,0.0,-3.1
O=C(Nc1ccc(C(=O)N2CCOCC2)cc1)c1cnn2c(C(F)F)cc(-c3ccccc3)nc12,-5.4,3901,66.3*,-0.1,-4.4
C=CCN1CC(c2nc3ccccc3n2Cc2ccccc2)CC1=O (centres undefined),-3.6,20701*,2.2,?,0.3
COc1cc(C(=O)OCC(=O)NC2CCCC2)cc(NC(=O)c2ccco2)c1OC,-5.7,20665*,3.0,-1.2,-6.5
Cc1ccc(S(=O)(=O)NCc2nnc(SCC(=O)Nc3cccc(C)c3C)n2C)cc1,-1.0,21005*,-4.0,-0.7,0.5
CN(CC(=O)Nc1ccccc1Cl)C(=O)CSc1nnc(N)s1,0.8,6253,3.2,0.5,-3.5
CS(=O)(=O)N(CC(=O)Nc1ccccc1)Cc1ccc(Cl)cc1,-1.9,11059,4.8,0.5,-3.7
COCCn1c(N)c(C(=O)NCc2cccs2)c2nc3ccccc3nc21,0.3,20185*,-9.2,9.4,12.7
Cc1ccc(CCCNC(=O)C2CCC(=O)N(Cc3cccc(F)c3)C2)cc1 (centres undefined),-3.1,4221,-1.8,-2.1,1.1
CSc1nc2ccc(S(=O)(=O)N(C)C)cc2s1,-1.6,20777*,1.2,?,-3.3
O=C(Cn1ccc(NC(=O)OCc2ccccc2)nc1=O)NCc1ccc2c(c1)OCO2,8.8,3953,58.2*,0.3,-5.0
O=C1CCN(Cc2ccc(Cl)cc2Cl)C(=O)N1,-3.3,4131,6.9,-0.5,-7.8
SMILES,BoNT-F LC inh,Autofluor counter,MazF activator,BoNT A protease,Anthrax LF prot
COc1ccc(OC)c(/C=N/NC(=O)CCc2c(C)n[nH]c2C)c1,40.5*,3807,1.5,6.1,11.8
Cc1ccncc1CNC(=O)c1ccccc1,1.2,4334,10.4,-0.4,1.2
Cc1cnn(CCC(=O)NNC(=S)Nc2ccc(F)cc2)c1,.,.,-7.2,.,.
O=C(CNS(=O)(=O)c1ccc(Br)cc1)N1CCOCC1,0.3,22354*,5.2,-0.2,-1.8
CSc1ccccc1-n1nnnc1SCC(=O)Nc1ccccc1C,-1.2,20932*,3.6,-0.3,0.5
CC(OC(=O)/C=C/c1ccco1)C(=O)NC1CCCCC1C (centres undefined),2.1,8574,-5.4,3.5,10.5
Oc1ccc2ccccc2c1C=NCc1ccccc1,.,.,-1.1,.,.
O=C1C2CCCCN2C(=O)N1CCN1CCN(c2ccc([N+](=O)[O-])cc2)CC1 (centres undefined),-2.6,2875,-14.3,0.0,5.1
CCC(C)NC(=O)c1ccc(CSCc2ccc(Cl)cc2)o1 (centres undefined),-8.5,3616,1.3,0.1,24.8
O=C(Nc1cccc(C(F)(F)F)c1)c1ccco1,-3.9,23988*,7.9,-3.1,-3.5
O=C(CCN1C(=O)/C(=C/c2cccc(Br)c2)SC1=S)NNC(=O)c1cccnc1,-4.2,16764*,-4.7,-1.1,-3.0
CCN(CC)c1ccc(/C=N/Nc2ccc(C)cc2)c(O)c1,-12.5,2438,5.9,1.1,-3.3
CCn1c(SCC(=O)N2c3ccccc3CCc3ccccc32)nc2c1c(=O)n(C)c(=O)n2C,6.3,9689,7.2,-0.2,-1.3
COc1cc(NC(=O)CSc2ncnc3scc(-c4ccccc4)c23)c(C(=O)O)cc1OC,-1.7,4333,-8.3,0.3,4.3
O=C(NCc1ccccc1F)C1CCN(C(=O)NCc2ccccc2)CC1,-2.9,17003*,-1.5,-1.8,-5.8
COCC(C)NCc1ccc(C)cc1C (centres undefined),0.2,18417*,2.5,3.8,-0.2
CCn1c(SCC(=O)Nc2nc(-c3ccccc3)cs2)nc2c1c(=O)n(C)c(=O)n2C,2.4,2093,11.2,-0.9,-1.1
CCN(CC)C(=O)CSc1nnc2sc3ccccc3n12,0.4,19933*,-6.5,-0.6,-7.1
COC(=O)c1sccc1NC(=O)c1ccc(C)o1,-14.1,4838,1.9,0.2,-1.1
C[C@@H]1CN([C@H](C)CO)C(=O)CCCn2nncc2CO[C@@H]1CN(C)C(=O)C1CC1,-2.9,3016,-1.2,-0.2,-2.7
Cc1cc(C)nc(N2CCCC(C(=O)Nc3nnc(C(C)(C)C)s3)C2)n1 (centres undefined),-4.9,4188,5.6,-0.7,-1.0
COc1cc2cc(C(c3nnnn3C3CCCCC3)N(C)C3CCCCC3)c(=O)[nH]c2cc1OC (centres undefined),3.7,22356*,-0.1,2.9,1.6
Cc1ccc(NC(=S)NNC(=O)c2c([N+](=O)[O-])c(C)nn2C)cc1,-4.1,23365*,-8.4,-0.9,-1.5
COc1ccc(-c2nc(CS(=O)(=O)CC(=O)NCCc3cc(OC)ccc3OC)c(C)o2)cc1,-2.2,17109*,-2.6,-2.0,-3.3
Cc1cccc2cc(C#N)c(NCCCn3ccnc3)nc12,1.1,19585*,-1.8,3.2,5.1
